High-throughput results: PubChem, several laboratories
HIF-2a inh – HIF-2a inhibition; 360,000 compounds, 0.72% hits; inhibition, % at 18.8 µM; 786-0 RCC cells HIF-2a reporter, luciferase luminescence, overnight;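 active = inhibition of the luminescence signal of 40% or more relative to plate controls, in a single-dose primary screen at 18.75 µM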
Shn3 3UTR inh – inhibitors of Schnurri-3 3'UTR reporter in osteoblasts; Clone20 osteoblast Shn3 3'UTR firefly luciferase, 24 h; inhibition, % at 12.5 µM; 360,000 compounds, 0.52% hits; AID 588674;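 active = mean inhibition of at least 75% with every replicate also reaching 75%; inconclusive = mean inhibition at least 75% but some replicate below; inactive = mean inhibition below 75%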;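 also: 0% = median of neutral control wells and 100% = pilot-screen positive control compound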
Peg3 promoter – Peg3 promoter activity inhibition. HeLa PEG-Prom luciferase reporter, luminescence, overnight. inhibition, % at 20 µM. 360,000 compounds, 1.7% hits. AID 588405;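 active = inhibition of at least 50% at 20 µM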
CF NFkB block – inhibitors of cystic fibrosis induced NF-kB | KKLEB NF-kB-GFP reporter, PAF-induced, GFP fluorescence overnight | inhibition, % at 5 µM | 360,000 compounds, 0.86% hits | AID 588850;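 active = at least 50% inhibition at 5 µM, scaled per plate between neutral and stimulator controls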;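 also: PAF is a Pseudomonas aeruginosa culture filtrate used as stimulus; plate controls were PAF-stimulated DMSO wells for no effect and unstimulated DMSO wells for full effect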
KKLEB cytotox – counter-screen for CF NF-kB inhibitors: cytotoxicity | activity change (cytotoxicity), % at 5 µM | AID 602141 | 360,000 compounds, 0.36% hits | KKLEB CF airway cells viability, ATPlite luminescence, overnight; stronger effect = lower value; cells stimulated with P. aeruginosa culture filtrate;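 active = corrected activity change at or below -50% at 5 µM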
An asterisk follows results filed as active; ? = inconclusive; nt = not tested or not shown. The list is not random: actives were taken first. Their share in the collection is about 2.6%.

SMILES | HIF-2a inh | Shn3 3UTR inh | Peg3 promoter | CF NFkB block | KKLEB cytotox
O=C(COC(=O)CCSc1ccc(F)cc1)NCc1ccc(F)cc1 | -16.7 | -6.5 | 19.3 | 7.2 | -17.2
COc1cccc(/C=C2\SC(=S)N(CCC(=O)Nc3ccc(O)cc3)C2=O)c1 | -85.5 | -27.8 | -103.5 | 13.3 | 12.8
C=CCc1cccc2cc(C(=O)OCC(=O)c3ccccc3)c(=O)oc12 | -4.6 | -12.1 | 1.3 | -21.6 | 8.4
CC1C/C(=N\Nc2ccc(S(N)(=O)=O)cc2[N+](=O)[O-])CC(C)(C)C1 (stereo not drawn) | 10.9 | -4.7 | 10.9 | 14.0 | -8.0
CC1=NOC(=O)/C1=C\c1ccc(-c2ccc(Cl)cc2Cl)o1 | 56.0* | 13.1 | 107.9* | -26.2 | -3.1
O=C(c1ccncc1)N1CCc2ccccc2C1 | -13.1 | -1.2 | -10.0 | -5.2 | 9.5
Cc1cc(C)c2nc(N(CCCN(C)C)C(=O)C3=COCCO3)sc2c1 | -4.9 | -8.2 | 25.0 | 28.5 | -13.4
COc1ccc(-c2cc(-c3ccc(C)cc3)nc(SCc3nnc(-c4ccccc4)o3)c2C#N)cc1OC | 12.4 | 14.0 | 37.8 | 45.9 | -70.3*
O=C1CN(CC(=O)Nc2cccc(Cl)c2Cl)c2ccccc2N1 | 0.9 | 0.7 | 8.4 | -13.8 | -17.4
CCc1ccc(-c2cc(C)no2)cc1S(=O)(=O)N1CCN(c2ccccc2)CC1 | 11.1 | 9.8 | 24.2 | -4.2 | -17.9
O=C(Nc1cccnc1)Nc1cccc(F)c1 | -72.9 | 3.2 | -26.2 | -1.7 | -9.8
C=C1C(=O)C=C2CN(C(=O)c3ccccc3)[C@@](Cc3ccc(F)cc3)(C(=O)OC)[C@@H]12 | 97.2* | 95.2* | 99.4* | 75.0* | -91.2*
Cc1ccc(C)c(S(=O)(=O)Nc2ccc(-n3cnnn3)cc2)c1 | 14.1 | 82.7* | 11.1 | 9.1 | -21.5
COc1cccc(/C=N/Nc2cc(Cl)nc(C)n2)c1O | -149.2 | -32.7 | -127.6 | -3.4 | -2.7
CCC1C(=NO)C(CC)C(c2ccccc2)NC1c1ccccc1 (stereo not drawn) | 32.2 | 43.5 | 63.8* | 47.9 | -8.3
CSc1ccc(C(=O)C2CCCN(C(=O)c3cccc(N4CCOCC4)c3)C2)cc1 (stereo not drawn) | 7.7 | -28.8 | 11.5 | -14.0 | 5.5
COC(=O)/C=C\C(C#N)(C#N)N=Cc1ccc(OC)cc1 | -12.3 | 4.0 | 104.9* | 9.1 | -13.4
CN(/N=C/c1cc(Br)cc(Br)c1O)c1cccc(C(F)(F)F)n1 | 13.2 | 9.3 | 57.5* | 46.3 | -11.6
COc1ccc(/C=C2\COc3ccccc3C2=O)cc1OC | -10.1 | 11.5 | 95.1* | 11.7 | 1.8
Cc1ccc(S(=O)(=O)/N=C2\C=C(NS(=O)(=O)c3ccccc3)C(=O)c3ccccc32)cc1 | -49.1 | 6.6 | -41.0 | 72.7* | -3.1
Cc1ccc2nc(N(CCCN(C)C)C(=O)CCc3ccccc3)sc2c1 | -15.4 | -19.4 | 53.1* | 0.0 | -5.8
NC(CCc1ccccc1)c1csc(Nc2nncc3ccccc23)n1 (stereo not drawn) | -4.2 | -1.3 | 89.8* | 26.2 | -7.8
CCn1cc(S(=O)(=O)Nc2ncccn2)cn1 | 28.7 | -6.0 | 6.6 | 18.2 | -9.3
O=C(N/N=C/c1ccc[nH]1)c1ccc(O)cc1 | -21.5 | -7.5 | -32.6 | 4.3 | 11.0
COC(=O)Nc1nc2ccc(C(=O)c3cccs3)cc2[nH]1 | -79.3 | -30.6 | -157.7 | 60.2* | 9.3
SMILES | HIF-2a inh | Shn3 3UTR inh | Peg3 promoter | CF NFkB block | KKLEB cytotox
CCOc1cc2c(c3c1C(c1ccccc1)N(S(=O)(=O)c1ccc(C)cc1)C3)C(=O)C=CC2=O (stereo not drawn) | 67.8* | 98.7* | 101.1* | 55.7* | -67.4*
Cc1cc(C)cc(NS(=O)(=O)c2c(C(=O)N3CCCCCC3)c(C)n(C)c2C)c1 | 17.9 | 19.8 | 21.2 | -6.5 | 5.9
COc1cc([N+](=O)[O-])ccc1NC(=O)CN1CCOCC1 | 20.6 | 2.5 | 18.0 | -0.5 | 5.3
COc1ccc(NC(=O)c2cc(-c3cc(C)cc(C)c3O)n[nH]2)cc1Cl | -12.2 | 11.5 | 61.0* | 33.0 | -4.3
CC(C)c1ccc2c(c1)C1(NN=C(c3ccccc3)S1)C(=O)N2 (stereo not drawn) | -238.2 | 62.5 | -64.7 | -2.5 | 4.5
COc1ccc(CCNc2ncnc3sc(C)cc23)cc1OC | 7.0 | 88.6* | 12.5 | 4.7 | -3.2
O=C(CSc1nc2ccccc2c(=O)n1-c1ccccc1)N1CCc2ccccc2C1 | 27.8 | 83.0 | 13.4 | 4.5 | -7.3
CC(=NNc1ccc2ccccc2n1)c1ccccc1O | 43.4* | 17.9 | 36.6 | -34.9 | -37.1
CC(C)C(Cl)=NOC(=O)Nc1ccc(F)cc1 | 17.7 | 99.0* | 55.0* | 32.5 | 5.7
Cc1oc(=O)c(NC(=O)c2ccc(Cl)cc2)cc1C(=O)c1ccccc1 | -34.9 | 94.4* | -12.6 | -7.1 | -2.3
O=C1NC(=O)c2cc(Br)cc3cccc1c23 | 3.9 | 14.8 | -22.2 | -126.6 | 11.1
CCCCc1c(-c2cccc(Cl)c2)ncn1CCc1ccccc1OC | -54.4 | nt | nt | nt | nt
O=S(=O)(N/N=C\c1c(F)cccc1Cl)c1ccc(Cl)cc1 | 19.6 | -9.0 | 3.5 | -13.8 | 11.5
Cn1c(=O)c2c(SCC(N)=O)nc(CC(C)(C)C)nc2n(C)c1=O | 4.9 | 6.9 | 14.5 | 15.3 | 1.3
C=CCOC(=O)Nc1nc(CCNC(=O)OC(C)(C)C)c(C(=O)O)s1 | -3.9 | nt | nt | nt | nt
NC(=O)CC(NC(=O)Cc1ccc(Br)cc1)c1ccc(NC2CCCCCCC2)c([N+](=O)[O-])c1 (stereo not drawn) | 3.3 | -3.7 | 22.9 | -22.1 | -15.5
COC1=C(C)C(=O)C2=C(C1=O)C1C3CC4=C(C(=O)C(OC)=C(C)C4=O)C(CNC(=O)C(C)=O)N3C(C#N)C(C2)N1C (stereo not drawn) | 77.8* | 93.8* | 101.1* | 81.4* | -44.4
CCOC(=O)C1CN(S(=O)(=O)c2cccs2)c2ccc(CC(=O)OC)cc2O1 (stereo not drawn) | 5.0 | -60.8 | -5.2 | -2.1 | -1.8
CC1=CC(C)(C)N2C(=O)C(=O)c3cc(OC(=O)c4ccco4)cc1c32 | 22.1 | 16.7 | 0.3 | 63.9* | -14.7
COc1cc(/C=N/Nc2nc(Nc3ccccc3)nc(-n3nc(C)cc3C)n2)cc(OC)c1OC | -81.9 | 53.9 | 32.1 | 72.2* | -0.2
Cc1coc2cc3oc(=O)c(CCC(=O)N[C@@H](CCCNC(N)=O)C(=O)O)c(C)c3cc12 | 5.5 | 4.1 | 7.5 | 5.0 | 3.1
CNC(CC(=O)c1ccc([N+](=O)[O-])cc1)C(Cl)(Cl)Cl (stereo not drawn) | 92.8* | 38.4 | 100.9* | 46.9 | -8.1
O=C1C=C(c2c(O)ccc3ccccc23)c2ccccc2C1=O | 84.4* | 96.1* | 106.8* | 88.4* | -35.7
NC(=O)CC(NC(=O)Cc1ccc(Br)cc1)c1ccc(NC2CCCC2)c([N+](=O)[O-])c1 (stereo not drawn) | -22.7 | 16.0 | 61.0* | 1.0 | -30.7
C[C@@H](N)C(=O)N[C@H]1CCC2C3CC=C4C[C@@H](O)CC[C@]4(C)C3CC[C@@]21C (stereo partly drawn) | 6.7 | -5.3 | -1.3 | 2.7 | 1.0
Cc1cc(=O)oc2cc(OCC(=O)Nc3ccccc3C(=O)O)ccc12 | -4.2 | -18.8 | -1.6 | -6.9 | 6.5
COCCOc1nc2c(c(=O)n(C)c(=O)n2C)n1Cc1cccc(OC)c1 | 26.0 | 87.4* | 19.2 | 6.1 | 7.5
